# Test system: CHEK1
# Settings: concentration: 1 μM, replicates: in singlicate; n = 1
# 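Note: KINOMEscan kinase panel screen.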
row,Compound,%Inh
1,Nc1nc(-c2nccs2)c(-c2ccnc3ccccc23)s1 [GW693542],5%
2,CC1=C(C(=O)Nc2cc3cn[nH]c3cc2F)C(c2ccc(C(F)(F)F)cc2)CC(=O)N1 (stereo not shown) [GSK429286],7%
3,Cc1cccc(-c2nc(Nc3ccc4[nH]ncc4c3)c3ccccc3n2)n1 [GW857175],4%
4,Cc1cc(NCC(c2ccccc2)c2ccccc2)nc(NCc2ccc(C(F)(F)F)cc2)n1 [GW497681],0%
5,COC(=O)c1c(-c2ccccc2)c2cc(OC)ccc2c(=O)n1Cc1ccccc1,0%
6,Cn1ccc2ncnc(Oc3ccc(Nc4nc5ccccc5[nH]4)cc3)c21,0%
7,COc1cc(Nc2nccc(N3CCC(NC(=O)Nc4cc(C)ccc4C)C3)n2)cc(OC)c1OC (stereo not shown) [GSK1379762],25%
8,O=C(Nc1ccccc1)Nc1cccc(Oc2ccc3nccn3n2)c1,0%
9,Cl.O=C(Nc1cccc(-c2nn3ncccc3c2-c2ccnc(Nc3cccnc3)n2)c1)c1c(F)cccc1F [GSK312879],12%
10,CCn1c(-c2ccccn2)nc2cnccc21 [SB-736398],0%
11,CC(C)(C)c1ccc(C(=O)Nc2cn3cc(Cl)ccc3n2)cc1,0%
12,Cl.NC(=O)c1cccc(Nc2nccc(Nc3ccc(Oc4cccc(Cl)c4)c(Cl)c3)n2)c1 [GW659008],0%
13,Cc1ccccc1-n1cnc2c(N)ncnc21 [SKF-97510],5%
14,COc1ccc2nc(-c3cccc(C)n3)nc(Nc3ccncc3)c2c1 [GSK204919],10%
15,Cc1nnc(-c2ccc3occ(-c4ccc(S(C)=O)cc4)c3c2)[nH]1 (stereo not shown),0%
16,Cc1cccc(-c2cc(Nc3ccncc3)c3ccccc3n2)n1 [GSK223675],0%
17,Cc1csc(-c2nc(Nc3ccncc3)c3ccccc3n2)n1 [GW869640],7%

row,Compound,%Inh
1,Cn1ccc2ncnc(Oc3cccc(C(=O)Nc4ccccc4)c3)c21,0%
2,O=C(Nc1n[nH]c2cc(-c3cccc(F)c3F)ccc12)C1CC1 [SB-733894],3%
3,Cc1cc(-c2ccc3c(c2)CC[C@@H](N[C@@H](C)c2ccccc2)C3)cnc1N.Cl [GW412617],14%
4,Cc1ccc(NC(=O)Nc2cccc(Cl)c2)cc1-c1ccc(C(=O)Nc2ccncc2)cc1 [GSK1398468],0%
5,CN(C)CCN(C)C(=O)c1cc(-c2ccncc2)c(-c2ccc(Cl)c(O)c2)o1.Cl.Cl [SB-710397],9%
6,O=C(Nc1n[nH]c2nc(-c3nccs3)c(Br)cc12)C1CC1 [SB-742251],0%
7,Cc1cccc(-c2nc(C)cc(Nc3ccncc3)n2)n1 [GSK257997],0%
8,Cc1cccc(-c2nc(Nc3cccc(C(N)=O)c3)c3ccccc3n2)n1 [GW876019],0%
9,COc1cc2ncnc(Nc3ccc4nc(-c5ccccc5)[nH]c4c3)c2cc1OC.Cl [GW282450],0%
10,CN1C(=O)C(Nc2ccc(Cl)c(C(=O)O)c2)=C(c2ccc(Cl)cc2)C1=O [SB-404290],0%
11,Cc1cccc(-c2nc(Nc3ccncc3)c3ccccc3n2)n1 [GW855857],0%
12,CCn1c(-c2cccnc2O)nc2cnccc21 [SB-736715],0%
13,COc1ccccc1-c1ccc2c(NC(=O)C3CC3)n[nH]c2n1 [SB-711239],11%
14,CS(=O)(=O)c1ccc(-c2nc3n(c2-c2ccncc2)CCC3)cc1 [SKF-105942],0%
15,CC(C)(C)c1ccc(C(=O)Nc2cn3cc(-c4cccnc4)ccc3n2)cc1,25%
16,Cc1c(Cn2ccn3c(=O)cc(N4CCOCC4)nc23)cccc1C(F)(F)F [GSK2289044],0%
17,O=C(O)COc1ncnc2cc(-c3ccc4[nH]ncc4c3)sc12,0%
